“And” between values parts separate entries of the source, which are not always exact repeats. Identical values can stand only once. Results filed as inconclusive are left out. The source made the active and inactive calls. Unless noted, calls follow the shape of the dose curve; as a rule, active = well fitted curve in the direction sought with a large enough effect; inconclusive = small, poorly fitted or top-dose-only effect, or another doubt; inactive = no such curve, though single readings can be large; an effect the other way counts as inactive or inconclusive.
What was measured:
[1] = qHTS assay for environmental chemicals that activate the Aryl hydrocarbon Receptor (AhR) signaling pathway (AID 651777); details: 1A2-DRE human hepatoma cells, luciferase, 24 h; stronger effect = higher value; also: % of control where 0% means no effect; nearly all actives have a fitted effect of over 15% in size
Summary of the method: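 Quantitative HTS in stably transfected human liver-derived cells whose luciferase gene sits downstream of the CYP1A2 promoter and dioxin response element. After 24 hr exposure at 37 C, One-Glo luminescence was measured.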

[2] = biological target: Peroxisome proliferator-activated receptor alpha (Homo sapiens) (UniProt Q07869); experiment: qHTS assay for small molecule agonists of the peroxisome proliferator-activated receptor alpha (PPARalpha) signaling pathway (AID 651778); details: PathHunter PPARalpha complementation, chemiluminescence, 6 h; stronger effect = higher value; also: % of control where 0% means no effect
Chain of Peroxisome proliferator-activated receptor alpha (Homo sapiens) (Q07869 whole entry, looked up): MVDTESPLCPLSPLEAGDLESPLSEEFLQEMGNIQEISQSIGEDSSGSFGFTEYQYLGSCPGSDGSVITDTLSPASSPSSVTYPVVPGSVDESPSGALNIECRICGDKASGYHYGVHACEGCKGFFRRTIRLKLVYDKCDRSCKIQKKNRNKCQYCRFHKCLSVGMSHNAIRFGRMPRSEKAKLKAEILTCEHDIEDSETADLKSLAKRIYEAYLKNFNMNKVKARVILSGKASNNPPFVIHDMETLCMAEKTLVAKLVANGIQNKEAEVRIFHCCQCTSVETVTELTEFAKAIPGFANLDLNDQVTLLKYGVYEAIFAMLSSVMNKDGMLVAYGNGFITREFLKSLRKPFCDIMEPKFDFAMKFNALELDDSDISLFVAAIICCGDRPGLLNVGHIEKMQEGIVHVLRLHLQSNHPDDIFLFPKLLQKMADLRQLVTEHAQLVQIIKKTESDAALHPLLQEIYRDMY
Summary of the method: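 Chemiluminescence from complemented enzyme reported PPARalpha activation in cells after 6 hr of compound treatment at 37 C. The detection reagent was incubated for 60 min at room temperature, and compounds were scored as agonists.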

[3] = qHTS for compounds that reverse cellular toxicity of Amyloid beta (A-beta) peptide in yeast: LOPAC Validation Assay (AID 720559); details: yeast expressing A-beta; series mostly up to 46.1 µM;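 also: plate controls were DMSO for no effect and equimolar ferric chloride plus clioquinol rescue for full effect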
Summary of the method: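 Here, A-beta-toxic yeast grow with test compounds at 30 C for 48 hr before optical density at 600 nm is recorded; data are normalized against DMSO and the FeCl3-clioquinol control.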

[4] = qHTS for Activators of Parkin Expression: LOPAC Validation Assay (NLuc Reporter) (AID 720572;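 also: 0% = DMSO and 100% = positive control compound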); details: Parkin promoter NanoLuc reporter cells, luminescence; series mostly up to 46.1 µM
Summary of the method: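 Parkin promoter-driven FLuc/NLuc neuronal reporter cells; 24 h plating, 7-pt dose response, 24 h at 37 C/5% CO2; FLuc then NanoLuc reagent, 10 min each, luminescence; DMSO/positive control normalized.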

[5] = qHTS for Activators of Parkin Expression: LOPAC Validation Assay (FLuc Reporter) (AID 720573;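 also: 0% = DMSO and 100% = positive control compounds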); details: Cell line, PRKN promoter firefly luciferase reporter, vehicle wells = 0, positive control = 100%; series mostly up to 46.1 µM
Summary of the method: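 Readout is FLuc luminescence from neuronal reporter cells (Parkin promoter, FLuc plus NLuc) after 24 h compound exposure in dose response. Values normalized to neutral DMSO and positive-control compounds.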

[6] = qHTS assay for small molecule agonists of the antioxidant response element (ARE) signaling pathway measured by Nrf2-dependant transcriptional activity (AID 720636; active = well fitted curve in the direction sought with a large enough effect in the repeat runs; an effect the other way counts as inactive or inconclusive; also: % of control where 0% means no effect); details: ARE-luc HepG2, Nrf2 luciferase reporter, 16 h; series mostly up to 92.4 µM
Summary of the method: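 Quantitative HTS format in HepG2 cells stably expressing an ARE-luciferase reporter; 16 hr compound treatment at 37 C, luciferase signal detected with ONE-Glo.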

[7] = qHTS assay for small molecule agonists of the antioxidant response element (ARE) signaling pathway measured by Nrf2-dependant transcriptional activity - cell viability counter screen (AID 720653; active = well fitted curve in the direction sought with a large enough effect in the repeat runs; an effect the other way counts as inactive or inconclusive; also: % is scaled to controls: 0 for no effect and ±100 for the full control effect); details: ARE-bla HepG2 viability, CellTiter-Glo ATP luminescence, 16 h; max response: stronger effect = lower value
Summary of the method: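 Cytotoxicity counter screen: intracellular ATP quantified by CellTiter-Glo luminescence in the same ARE-bla HepG2 plates, after 16 h compound exposure and a 2 h beta-lactamase substrate step.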

[8] = biological target: T1, Hexokinase-4 (Homo sapiens) + Glucokinase regulatory protein (Homo sapiens) (UniProt P35557+Q14397); experiment: qHTS assay for inhibitors of recombinant human GCK-GKRP interaction: Diaphorase-coupled assay (AID 743205); details: G6PDH/diaphorase resorufin fluorescence; series mostly up to 57.5 µM
T1 sequence (P35557 whole entry, looked up): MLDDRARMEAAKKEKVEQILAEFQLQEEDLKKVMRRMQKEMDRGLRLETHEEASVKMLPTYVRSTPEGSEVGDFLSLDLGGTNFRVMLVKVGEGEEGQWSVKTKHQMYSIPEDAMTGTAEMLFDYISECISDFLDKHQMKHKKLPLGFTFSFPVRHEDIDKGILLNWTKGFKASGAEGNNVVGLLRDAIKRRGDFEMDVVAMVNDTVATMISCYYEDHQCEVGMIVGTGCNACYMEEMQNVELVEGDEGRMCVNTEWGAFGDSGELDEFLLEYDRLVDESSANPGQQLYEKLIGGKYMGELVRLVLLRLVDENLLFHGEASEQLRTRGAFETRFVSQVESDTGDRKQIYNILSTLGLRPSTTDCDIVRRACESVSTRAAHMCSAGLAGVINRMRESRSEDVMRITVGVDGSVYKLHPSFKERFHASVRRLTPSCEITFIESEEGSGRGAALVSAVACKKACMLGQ
T1 sequence (Q14397 whole entry, looked up): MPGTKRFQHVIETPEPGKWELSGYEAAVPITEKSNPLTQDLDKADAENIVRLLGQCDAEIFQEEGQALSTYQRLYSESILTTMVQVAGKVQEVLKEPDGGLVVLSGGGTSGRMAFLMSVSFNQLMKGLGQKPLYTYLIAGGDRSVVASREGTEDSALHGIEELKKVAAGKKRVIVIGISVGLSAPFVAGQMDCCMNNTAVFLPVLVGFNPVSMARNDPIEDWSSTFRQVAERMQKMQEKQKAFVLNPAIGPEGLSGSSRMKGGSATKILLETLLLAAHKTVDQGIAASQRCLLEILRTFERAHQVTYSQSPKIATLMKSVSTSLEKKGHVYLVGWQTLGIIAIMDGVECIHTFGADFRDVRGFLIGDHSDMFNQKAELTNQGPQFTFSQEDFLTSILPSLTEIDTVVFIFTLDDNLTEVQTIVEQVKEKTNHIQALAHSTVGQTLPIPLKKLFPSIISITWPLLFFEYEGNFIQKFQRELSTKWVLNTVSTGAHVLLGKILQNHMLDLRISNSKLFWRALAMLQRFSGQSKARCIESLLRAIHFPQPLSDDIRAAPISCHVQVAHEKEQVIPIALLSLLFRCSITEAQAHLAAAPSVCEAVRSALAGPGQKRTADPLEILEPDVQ
Summary of the method: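 Signal derives from resorufin generated by diaphorase, linked to GCK turnover of glucose (5 mM) and ATP (0.4 mM). Enzyme complex was added after a 20-minute compound preincubation and monitored for 30 minutes.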

[9] = biological target: T1, Hexokinase-4 (Homo sapiens) + Glucokinase regulatory protein (Homo sapiens); experiment: qHTS assay for inhibitors of recombinant human GCK-GKRP interaction: ADP-Glo assay (AID 743206); details: ADP-Glo luminescence, 60 min, 0% = vehicle-only wells with enzyme present; series mostly up to 76.9 µM;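 also: plate controls were DMSO plus enzyme for no effect and no enzyme for full effect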
Summary of the method: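 GST-GCK and FLAG-GKRP (15 nM each in the dispensed mix, with 2 uM S6P) react with 0.4 mM ATP and 5 mM glucose (final) in Hepes pH 7.6 for 60 min at room temperature. ADP is measured by ADP-Glo luminescence.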

[10] = biological target: T1, Hexokinase-4 (Homo sapiens) + Glucokinase regulatory protein (Homo sapiens); experiment: qHTS assay for inhibitors of recombinant human GCK-GKRP interaction: HTRF assay (AID 743207); details: recombinant GCK-GKRP HTRF binding, 60 min, with sorbitol-6-phosphate; series mostly up to 57.5 µM;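 also: 0% = DMSO with GCK present and -100% = DMSO wells lacking GCK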
Summary of the method: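 Titration screening format: recombinant GST-GCK and FLAG-GKRP at 5 nM, S6P at 2 uM, labelled anti-tag antibodies, 60 min at RT, dual-wavelength HTRF readout.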

[11] = qHTS Assay for Identifying Gametocytocidal Compounds (AID 743244);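 also: % is scaled to controls: 0 for no effect and ±100 for the full control effect; actives lower the fluorescent signal which means gametocytes are killed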; details: P. falciparum 3D7 stage III-V gametocytes, alamarBlue, 72 h; max response: stronger effect = lower value
Summary of the method: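 Stage III–V gametocytes of P. falciparum 3D7 were seeded at 20,000 cells/well onto pre-dispensed compounds. After 72 h, 37 °C, 5% CO2, alamarBlue was added for another 24 h.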

[12] = biological target: Nuclear receptor ROR-gamma (Homo sapiens) (UniProt P51449); experiment: qHTS assay for small molecule antagonists of the retinoid-related orphan receptor gamma (ROR-gamma) signaling pathway (AID 651802); details: ROR-gamma antagonist cell reporter assay; series mostly up to 92.2 µM;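 also: luciferase reporter luminescence driven by ROR response element; % is scaled to controls: 0 for no effect and ±100 for the full control effect; nearly all actives have a fitted effect of over 60% in size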
Chain of Nuclear receptor ROR-gamma (Homo sapiens) (P51449 whole entry, looked up): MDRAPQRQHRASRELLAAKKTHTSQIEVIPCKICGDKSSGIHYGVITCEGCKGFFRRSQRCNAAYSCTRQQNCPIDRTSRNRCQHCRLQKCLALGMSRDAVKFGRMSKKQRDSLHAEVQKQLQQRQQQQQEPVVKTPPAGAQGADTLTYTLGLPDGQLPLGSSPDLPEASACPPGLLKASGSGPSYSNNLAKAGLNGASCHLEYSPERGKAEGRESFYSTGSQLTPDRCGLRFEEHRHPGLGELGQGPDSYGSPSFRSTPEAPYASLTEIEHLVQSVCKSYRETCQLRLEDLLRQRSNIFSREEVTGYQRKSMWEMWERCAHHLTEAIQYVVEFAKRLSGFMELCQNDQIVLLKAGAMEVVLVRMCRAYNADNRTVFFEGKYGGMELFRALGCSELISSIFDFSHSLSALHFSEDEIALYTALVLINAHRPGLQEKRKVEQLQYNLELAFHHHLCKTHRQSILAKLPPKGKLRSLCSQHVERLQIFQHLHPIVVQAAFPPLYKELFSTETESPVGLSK
Summary of the method: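 CHO, TET-inducible ROR + RORE-LUC reporter, 1536-well qHTS. Compound pinned, doxycycline added, 16hr 37C/5% CO2. ONE-Glo, 30 min RT, luminescence; signal drop scored as antagonism.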

[13] = qHTS assay for small molecule antagonists of the retinoid-related orphan receptor gamma (ROR-gamma) signaling pathway - cell viability counter screen (AID 720652; active = well fitted curve in the direction sought with a large enough effect in the repeat runs; an effect the other way counts as inactive or inconclusive;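 also: compound exposure lasted 16 hr before ATP read; % is scaled to controls: 0 for no effect and ±100 for the full control effect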); details: RORgamma reporter cell line viability counter screen; series mostly up to 92.2 µM
Summary of the method: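 Luminescence from CellTiter-Glo after 30 min at room temperature reported cellular ATP as the cytotoxicity measure. Cells were the CHO reporter line with doxycycline-induced ROR-gamma expression, exposed to compound for 16 hr at 37 C.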

[14] = biological target: Arylsulfatase A (Homo sapiens) (UniProt P15289); experiment: qHTS screen for enhancers of Arylsulfatase A (ASA1): LOPAC Validation Assay (AID 720538); details: ASA enzyme activity, LOPAC qHTS enhancer assay; series mostly up to 57.5 µM; also: 0% is about no effect
Chain of Arylsulfatase A (Homo sapiens) (P15289 whole entry, looked up): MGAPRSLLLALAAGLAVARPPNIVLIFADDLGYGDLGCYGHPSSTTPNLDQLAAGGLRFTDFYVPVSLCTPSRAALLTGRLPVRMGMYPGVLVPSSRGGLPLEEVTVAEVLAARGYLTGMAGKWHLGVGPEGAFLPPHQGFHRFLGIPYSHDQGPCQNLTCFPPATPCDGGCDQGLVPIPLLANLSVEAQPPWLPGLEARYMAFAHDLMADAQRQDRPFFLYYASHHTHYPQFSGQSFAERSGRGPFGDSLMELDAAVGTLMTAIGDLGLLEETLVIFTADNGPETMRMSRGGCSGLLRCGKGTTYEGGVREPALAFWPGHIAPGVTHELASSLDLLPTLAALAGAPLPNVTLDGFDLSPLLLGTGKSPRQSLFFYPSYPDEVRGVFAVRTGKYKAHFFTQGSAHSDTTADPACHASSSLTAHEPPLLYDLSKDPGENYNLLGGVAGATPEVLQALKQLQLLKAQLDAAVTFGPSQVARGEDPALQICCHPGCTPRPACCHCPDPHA
Summary of the method: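 Cell-based enhancement test: residual ASA activity in SV40-transformed I179S patient fibroblasts is measured by pNCS turnover (0.5mM final, 14h, room temperature) following 48h compound incubation; higher fluorescence indicates activation.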

[15] = qHTS for small molecule inhibitors of Yes1 kinase: Counter Assay (AID 686950); details: series mostly up to 76.9 µM;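 also: no kinase present so only ADP-Glo detection of a fixed ADP amount is tested; luminescence from ADP-Glo reporting ADP in a fixed ATP and ADP mixture; 0% = DMSO wells with ATP plus ADP and -100% = ATP-only wells without ADP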
Summary of the method: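 Luminescence read-out from ADP-Glo quantifies a fixed ADP amount (0.02 mM ADP with 0.08 mM ATP) after 60 min at room temperature; signal is normalized between DMSO wells with ATP/ADP and with 0.1 mM ATP alone.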

NC(=O)c1ncn([C@@H]2O[C@H](CO)[C@@H](O)[C@H]2O)n1
inactive: activation [1] 0.173% | max response [2] -11% | outcome [3] | Potency [4] | outcome [5] | outcome [6] | max response [7] -11.8% | outcome [8] | outcome [9] | outcome [10] | max response [11] -2.06% and 29.2%

CC12CCC(CC1)C(C)(C)O2
inactive: activation [1] -0.144% | max response [2] -0.195% | Potency [12] | outcome [6] | Potency [13] | max response [7] 3.37%

CN(C)CCOC(C)(c1ccccc1)c1ccccn1 (configuration not stated)
inactive: activation [1] -1.5% | max response [2] -0.887% | Potency [14] | outcome [6] | max response [7] -11.9% | outcome [8] | outcome [9] | outcome [10] | max response [11] 7.8%

[Cl][In]([Cl])[Cl]
inactive: activation [1] 0.307% | max response [2] -1.33% | Potency [12] | Potency [13] | max response [7] 5.32% | max response [11] -7.04% and -5.36%

CN(C)CCC=C1c2ccccc2CCc2ccccc21
inactive: activation [1] -1.66% and 0.429% | max response [2] -4.24% and -3.42% | outcome [3] | Potency [4] | outcome [5] | outcome [8] | outcome [9] | outcome [10]

CNC(=O)Oc1ccc2c(c1)[C@]1(C)CCN(C)[C@@H]1N2C
inactive: activation [1] 2.6% | max response [2] -3.11% | outcome [3] | Potency [4] | outcome [5] | outcome [6] | max response [7] -1.23% | outcome [9] | outcome [10]

CC(O)COc1ccccc1 (configuration not stated)
inactive: activation [1] 1.38% | max response [2] -0.783% | outcome [6] | max response [7] -6.41%

NCCNCCNCCNCCN
inactive: activation [1] -0.491% and -2.35% | max response [2] -1.59% and -2.29% | Potency [12] | outcome [6] | Potency [13] | max response [7] -13.9% and 10.9%

O=C1NS(=O)(=O)c2ccccc21
inactive: max response [2] 0.552% | outcome [6] | max response [7] -2.82% | max response [11] 5.05%

CCN(CC)CCNC(=O)c1c(C)[nH]c(/C=C2\C(=O)Nc3ccc(F)cc32)c1C
inactive: outcome [15]

CC(C)C(=O)c1c(C(C)C)nn2ccccc12
inactive: Potency [14] | outcome [3] | Potency [4] | outcome [5] | outcome [8] | outcome [9] | outcome [10] | max response [11] -11.3% and 12.6%

Source: PubChem BioAssay (NCATS)
